Broadly, the AC50 is the concentration at which the activity in the assay is half-maximal.

SMILES strings stand for the structures. “And” between values parts separate entries of the source, which are not always exact repeats. Equal values may be shown once. More than one record can exist for a structure, and the calls need not agree. The source made the active and inactive calls. The calls were made as follows: active = hit-call score of the fitted dose curve at least 0.9, where 1 is the maximum; inactive = score below 0.9.

Among the data in PubChem BioAssay (EPA / NIEHS) are outcome and AC50 values, retold here.

Assay [1] is described as follows: BSK_hDFCGF_SRB: Viability Assessment in the BioMAP Diversity Plus: hDFCGF Assay (AID 2283061).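 Also: cells exposed to compound for 24 h before the read.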 The settings on record: primary human foreskin fibroblasts. The procedure, abridged: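 Readout is SRB absorbance at 560 nm, reflecting total protein in parallel cultures of human foreskin fibroblasts harvested 24 h after chemical dosing. Activity was fitted bidirectionally relative to DMSO.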

Read-out in assay [2]: TIMP metallopeptidase inhibitor 1 (TIMP1), TIMP1 (gene 7076)
In words: BSK_hDFCGF_TIMP1: BioMAP Diversity Plus: hDFCGF Assay for TIMP metallopeptidase inhibitor 1 (TIMP1) Biomarker Activity (AID 2283062). The conditions noted are these: primary human foreskin fibroblasts; actives raise or lower the signal. The procedure, abridged: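 Human skin fibroblasts (primary), hDFCGF system; compound exposure 24 h; TIMP-1 by ELISA; bidirectional fit vs DMSO negative control; overt cytotoxicity by SRB in parallel wells.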

Read-out in assay [3]: Monokine induced gamma interferon (MIG), CXCL9 (gene 4283)
In words: BSK_hDFCGF_MIG: BioMAP Diversity Plus: hDFCGF Assay for Monokine induced gamma interferon (MIG) Biomarker Activity (AID 2283063). The conditions noted are these: primary human foreskin fibroblasts; actives raise or lower the signal. A digest of the protocol:
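Chemicals were added to primary human foreskin fibroblast cultures, which were sampled 24 h later. MIG levels were then quantified by ELISA and responses fitted in both directions relative to DMSO.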

Read-out in assay [4]: Matrix Metallopeptidase 1 (MMP1), MMP1 (gene 4312)
In words: BSK_hDFCGF_MMP1: BioMAP Diversity Plus: hDFCGF Assay for Matrix Metallopeptidase 1 (MMP1) Biomarker Activity (AID 2283064). The conditions noted are these: primary human foreskin fibroblasts; actives raise or lower the signal. A digest of the protocol: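 Human foreskin fibroblasts exposed to chemical for 24 h; MMP1 detected by ELISA, with DMSO as baseline for bidirectional fitting.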

Read-out in assay [5]: Vascular cell adhesion molecule 1 (VCAM1), VCAM1 (gene 7412)
Description: BSK_hDFCGF_VCAM1: BioMAP Diversity Plus: hDFCGF Assay for Vascular cell adhesion molecule 1 (VCAM1) Biomarker Activity (AID 2283065).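 As to AC50: VCAM-1 protein level quantified by ELISA after 24 h chemical exposure.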 The conditions noted are these: primary human foreskin fibroblasts; actives raise or lower the signal. A digest of the protocol:
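Human foreskin fibroblast primary cells, chemical exposure 24 h; VCAM-1 by ELISA; bidirectional fit, DMSO = negative control/baseline.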

Read-out in assay [6]: Plasminogen activator inhibitor-1 (PAI1), SERPINE1 (gene 5054)
In words: BSK_hDFCGF_PAI1: BioMAP Diversity Plus: hDFCGF Assay for Plasminogen activator inhibitor-1 (PAI1) Biomarker Activity (AID 2283066). The conditions noted are these: primary human foreskin fibroblasts; actives raise or lower the signal. The procedure, abridged: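 PAI-1 levels in human dermal foreskin fibroblasts were quantified by ELISA 24 h after dosing, with gain or loss analysed against DMSO. Overt cytotoxicity was checked by sulforhodamine B total-protein staining in parallel cultures.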

Read-out in assay [7]: Interferon-gamma inducible Protein 10 (IP10), CXCL10 (gene 3627)
Description: BSK_KF3CT_IP10: BioMAP Diversity Plus: KF3CT Assay for Interferon-gamma inducible Protein 10 (IP10) Biomarker Activity (AID 2283068). The settings on record: primary human keratinocytes with fibroblasts; actives raise or lower the signal. A digest of the protocol:
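KF3CT co-culture (keratinocytes + foreskin fibroblasts), 24 h compound, IP-10 by ELISA; bidirectional fit vs DMSO baseline.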

Assay [8] can be described thus: BSK_KF3CT_SRB: Viability Assessment in the BioMAP Diversity Plus: KF3CT Assay (AID 2283069).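 Also: read 24 h after compound addition; fitted for both signal gain and loss against DMSO baseline.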 The conditions noted are these: primary human keratinocytes with fibroblasts. A digest of the protocol: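 Overt cytotoxicity is assessed as total protein by sulforhodamine B staining in parallel human skin co-cultures at 24 h after dosing. DMSO serves as negative control and baseline.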

Read-out in assay [9]: Interleukin-1 alpha (IL1a), IL1A (gene 3552)
In words: BSK_KF3CT_IL1a: BioMAP Diversity Plus: KF3CT Assay for Interleukin-1 alpha (IL1a) Biomarker Activity (AID 2283070). The conditions noted are these: primary human keratinocytes with fibroblasts; actives raise or lower the signal. The procedure, abridged: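 Readout is IL-1a level by ELISA, compared bidirectionally with DMSO as baseline. Cells: human keratinocytes co-cultured with foreskin fibroblasts, harvested 24 h post-dose.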

Read-out in assay [10]: Intercellular Adhesion Molecule 1 (ICAM1), ICAM1 (gene 3383)
In words: BSK_KF3CT_ICAM1: BioMAP Diversity Plus: KF3CT Assay for Intercellular Adhesion Molecule 1 (ICAM1) Biomarker Activity (AID 2283067). The settings on record: primary human keratinocytes with fibroblasts; actives raise or lower the signal. A digest of the protocol: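 ICAM-1 levels are measured by ELISA 24 h after dosing a primary human co-culture of keratinocytes and foreskin fibroblasts. Activity in either direction is fitted relative to DMSO vehicle.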

With `FC(F)(F)C(F)(F)C(F)(F)C(F)(F)C(F)(F)C(F)(F)C(F)(F)CCI`, the outcome in [1], in assay [2], in assay [3], in assay [4], in assay [5] and in assay [6] was inactive. In addition, the result in assay [7], in assay [8] and in assay [9] was inactive. Moreover, the AC50 in assay [3] was 3.33 µM (active).

As for `OCC(O)CC(F)(F)C(F)(F)C(F)(F)C(F)(F)C(F)(F)C(F)(F)C(F)(F)C(F)(F)F` (stereo not drawn), the outcome in [1], in assay [2], in assay [3], in [4], in assay [5] and in assay [6] was inactive. In addition, the result in [10], in assay [7], in assay [8] and in [9] was inactive. The AC50 in [9] was 166 nM (active).

Turning to `CO[Si](C)(CCC(F)(F)C(F)(F)C(F)(F)C(F)(F)C(F)(F)C(F)(F)F)OC`, the outcome in [1], in assay [2], in [3], in assay [4], in assay [5] and in [6] was inactive. The result in assay [10], in assay [7], in assay [8] and in assay [9] was inactive.

Regarding `O=C(F)C1(F)C(F)(F)C(F)(F)C(F)(F)C(F)(F)C1(F)F`, the result in [1], in [2], in assay [3], in assay [4], in [5] and in [6] was inactive. Also, the outcome in assay [10], in [7], in assay [8] and in assay [9] was inactive.

For the molecule `CNS(=O)(=O)C(F)(F)C(F)(F)C(F)(F)C(F)(F)C(F)(F)C(F)(F)C(F)(F)C(F)(F)F`, the result in assay [1], in assay [2], in assay [3], in [4], in assay [6] and in assay [10] was inactive. In addition, the result in assay [7], in assay [8] and in assay [9] was inactive. In addition, in assay [5], the AC50 was 800 nM (active) and 1.94 µM (active).

Regarding `C=CC(=O)OCCC(F)(F)C(F)(F)C(F)(F)C(F)(F)F`, the AC50 in [1] is 8.28 µM (active); in [3], 25.3 µM (active) and 30.9 µM (active); in assay [4], 14.5 µM (active) and 18.3 µM (active); in [5], 13.7 µM (active) and 19.4 µM (active). In addition, the result in assay [1], in [2], in [6], in assay [7], in [8] and in assay [9] was inactive.

As to `NS(=O)(=O)C(F)(F)C(F)(F)C(F)(F)C(F)(F)C(F)(F)C(F)(F)F`, the outcome in assay [1], in assay [2], in assay [3], in assay [4], in assay [5] and in [6] was inactive. Moreover, the outcome in assay [10], in assay [7], in assay [8] and in assay [9] was inactive. For the same molecule, in [5], the AC50 is 26.9 µM (active).

As to `C[Si](Cl)(Cl)CCC(F)(F)C(F)(F)C(F)(F)C(F)(F)C(F)(F)C(F)(F)F`, the outcome in [1], in [2], in assay [4], in assay [6], in assay [10] and in [7] was inactive. Besides, the outcome in assay [8] and in assay [9] was inactive. Also, the AC50 is 739 nM (active) in [2]; 1.26 µM (active) and 1.52 µM (active) in assay [3]; 1.18 µM (active) in [4]; 1.4 µM (active) and 876 nM (active) in assay [5].

As to `OCC(F)(F)C(F)(F)C(F)(F)C(F)(F)C(F)(F)C(F)(F)C(F)(F)C(F)(F)CO`, the AC50 in assay [1] was 38.3 µM (active) and 54.8 µM (active); in assay [2], 46.7 µM (active) and 54.5 µM (active); in assay [3] it was 44 µM (active) and 45.1 µM (active); in [4], 55.2 µM (active) and 48.8 µM (active); in assay [5] it was 42.5 µM (active) and 21.8 µM (active); in [6], 54.9 µM (active) and 56.4 µM (active). In addition, the AC50 was 42.4 µM (active) and 42.7 µM (active) in assay [10]; 35.2 µM (active) in assay [7]; 50.9 µM (active) and 44.1 µM (active) in assay [8]; 50400 nM (active) in assay [9]. The result in [7] and in [9] was inactive.

With `NC(=O)C(F)(F)C(F)(F)C(F)(F)C(F)F`, the result in [1], in assay [2], in [3], in assay [4], in assay [5] and in assay [6] was inactive. The result in [10], in assay [7], in assay [8] and in [9] was inactive.

Regarding `O=C(Cl)C(F)(F)C(F)(F)C(F)(F)C(F)(F)C(F)(F)C(F)(F)C(F)(F)F`, the outcome in assay [1], in [2], in assay [3], in [4], in [5] and in assay [6] was inactive. Besides, the outcome in assay [10], in assay [7], in assay [8] and in [9] was inactive. Besides, in assay [2], the AC50 was 26400 nM (active).

As for `CCN=C1C=CC(=C(c2ccc(N(CC)CC)cc2)c2ccc(N(CC)CC)cc2)c2ccccc21`, the AC50 in assay [1] was 0.331 µM (active); in assay [2] it was 1.42 µM (active) and 1.3 µM (active); in assay [3] it was 1.73 µM (active) and 1.47 µM (active); in assay [4], 1.29 µM (active) and 1.26 µM (active); in assay [5], 1.42 µM (active) and 854 nM (active); in [6], 1.31 µM (active) and 1.23 µM (active). Also, the AC50 in assay [7] was 2.87 µM (active) and 2.44 µM (active); in [9], 2.69 µM (active) and 2.13 µM (active). For the same molecule, the result in [1] and in [8] was inactive.

In the case of `O=C(O)C(F)(F)C(F)(F)C(F)(F)C(F)(F)C(F)(F)C(F)(F)C(F)F`, the outcome in assay [1], in assay [2], in assay [3], in assay [4], in assay [5] and in assay [6] was inactive. The result in assay [10], in [7], in assay [8] and in assay [9] was inactive. Besides, in assay [2], the AC50 was 223 nM (active).

Turning to `OC(O)C(F)(F)C(F)(F)F`, the result in assay [1], in assay [2], in assay [3], in assay [4], in assay [5] and in [6] was inactive. For the same molecule, the result in assay [10], in assay [7], in assay [8] and in [9] was inactive.
